Bioassay records: PubChem, National Center for Advancing Translational Sciences (NCATS)
TGFb inhibitor: TGF-b pathway inhibition; AID 588855; hit rate 1.2% among 410,000; HepG2 CAGA-GFP TGF-b/SMAD3 reporter, GFP fluorescence, 18 h; TGF-beta stimulated, 500 pg/mL final; Potency, µM (doses to about 46.1 µM), hits mostly inhibitors; note: nearly all actives have a fitted effect of over 65% in size
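HEPG2 CAGA-GFP cells (1000/well, DMEM with 1% FBS) were pre-incubated 2 h at 37 degrees C, given compound by pin tool, then stimulated with TGF-beta at 500 pg/mL final for 18 h before per-cell GFP fluorescence imaging.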
TDP1 block: TDP1 (human) enzyme inhibition | recombinant TDP1, AlphaScreen DNA substrate cleavage | Potency, µM (doses to about 130 µM), hits mostly inhibitors | hit rate 0.28% among 350,000; note: nearly all actives have a fitted effect of over 40% in size
Target sequence (Q9NUW8 whole entry, looked up): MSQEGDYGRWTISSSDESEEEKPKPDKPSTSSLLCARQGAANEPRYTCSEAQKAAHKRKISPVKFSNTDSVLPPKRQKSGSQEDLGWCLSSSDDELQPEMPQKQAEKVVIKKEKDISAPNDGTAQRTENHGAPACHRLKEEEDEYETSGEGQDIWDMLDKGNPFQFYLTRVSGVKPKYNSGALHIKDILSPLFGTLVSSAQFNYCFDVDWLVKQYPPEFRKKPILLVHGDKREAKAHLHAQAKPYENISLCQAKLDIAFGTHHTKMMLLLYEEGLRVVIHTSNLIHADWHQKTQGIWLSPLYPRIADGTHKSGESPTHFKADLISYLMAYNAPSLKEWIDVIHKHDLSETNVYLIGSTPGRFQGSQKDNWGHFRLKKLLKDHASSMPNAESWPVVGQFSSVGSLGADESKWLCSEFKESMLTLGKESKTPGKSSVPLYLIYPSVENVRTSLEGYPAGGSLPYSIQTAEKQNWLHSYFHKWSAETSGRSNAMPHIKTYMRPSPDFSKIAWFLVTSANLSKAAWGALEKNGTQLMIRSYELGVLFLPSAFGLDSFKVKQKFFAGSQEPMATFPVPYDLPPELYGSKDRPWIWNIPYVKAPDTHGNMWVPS
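Steps: enzyme plus compound, 15 min RT; add biotin/phosphotyrosine-FITC oligonucleotide (15 nM final), react 5 min; add donor/acceptor beads (10 ug/ml final), 10 min; read AlphaScreen. Tdp1 at 1 nM final.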
IL1B secr inh: inhibitors of inflammasome signaling (IL-1 beta secretion). THP-1 LPS/ATP IL-1B secretion, AlphaLISA, 16 h; stronger effect = lower value. activity change, % at 57.5 µM. AID 743279. hit rate 4.7% among 360,000; in the data active = activity change below about -50%; inconclusive = mostly about -30% to -49%
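THP-1 cells pretreated 1 hr with compounds (up to 57.5 uM final), then stimulated with LPS (250 ng/mL final) plus ATP (1.25 mM final); secreted IL-1B measured by AlphaLISA after 16 hr, decreased signal indicating inhibition.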
HepG2 viability: kills HepG2 cells in TGF-b inhibitor counter-screen | HepG2 CAGA-GFP viability, ATP luminescence, 18 h | hit rate 0.76% among 410,000 | Potency, µM (titrated, usually from 46.1 µM), usual class: cytotoxic | AID 588856
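CellTiter-Glo luminescence gave cytotoxicity after 18 hours at 37 degrees C. The cells were HepG2 CAGA-GFP in 1% FBS DMEM, stimulated with 500 pg/mL TGF-beta after compound addition. %Activity was normalised to no-cell wells (complete cell-killing) and DMSO (no toxicity), and curves were fitted and classified.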
DT40 TDP1 CPT: DT40-hTDP1 cell growth loss with CPT; chicken DT40 Tdp1-/-;hTDP1 cells + 20 nM CPT, ATP luminescence, 48 h; Potency, µM (doses to about 46.2 µM), actives largely listed as inhibitors; hit rate 12% among 420,000; note: nearly all actives have a fitted effect of over 55% in size
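Cell growth measured by CellTiter-Glo luminescence after a minimum 48 h, 37 C compound exposure with 20 nM CPT in Tdp1-knockout DT40 cells stably expressing hTDP1, seeded 400/well; qHTS titration format.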
TDP1 cell noCPT: qHTS for Inhibitors of human tyrosyl-DNA phosphodiesterase 1 (TDP1): qHTS in cells in absence of CPT; AID 686978, 2013; Potency, µM (highest dose often 46.2 µM), hits mostly inhibitors; hit rate 15% among 420,000; DT40 Tdp1-/- hTDP1 cells, no CPT, ATP luminescence, 48 h; note: nearly all actives have a fitted effect of over 55% in size
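Stably hTDP1-transfected Tdp1-null chicken DT40 cells were treated with library compounds minus camptothecin and grown for at least 48 hr at 37 °C, after which cellular ATP was quantified by luminescence.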
Each line names hits and unclear results; the compound was inactive in the other large screens. Most compounds without a hit are left out; they make up all but 18% or so of the library. Unless noted, calls come from the whole dose curve; as a rule, active = well fitted curve in the direction sought with a large enough effect; inconclusive = small, poorly fitted or top-dose-only effect, or another doubt; inactive = no such curve, though single readings can be large; an effect the other way counts as inactive or inconclusive.

O=S1(=O)CCOC[C@H](Cc2ccccc2)N1Cc1ccc(Cl)cc1	DT40 TDP1 CPT inconclusive, TDP1 cell noCPT inconclusive (no result: TDP1 block)
COc1ccc(-c2nc(N3CCN(C)CC3)sc2-c2ccc(OC)cc2)cc1	DT40 TDP1 CPT inconclusive, TDP1 cell noCPT 29µM
Oc1ccccc1NCC(O)Cn1ccc2ccccc21 (stereo not given)	TGFb inhibitor inconclusive, IL1B secr inh inconclusive, DT40 TDP1 CPT 16.4µM, TDP1 cell noCPT 20.6µM
O=C(O)C1=C[C@H](c2ccc(Br)cc2)C[C@H](OCc2ccc(CO)cc2)O1	none
CN(C)/C=N/c1c(C#N)cnn1-c1ccc(F)c(Cl)c1	none (no result: TGFb inhibitor, IL1B secr inh, HepG2 viability, DT40 TDP1 CPT, TDP1 cell noCPT)
O=[N+]([O-])c1ccc(Oc2cccc3cccnc23)c([N+](=O)[O-])c1	TGFb inhibitor inconclusive, DT40 TDP1 CPT 5.2µM, TDP1 cell noCPT 6.5µM
Cc1ccc(CNC(=O)C2CC(c3cccc([N+](=O)[O-])c3)=NO2)cc1 (stereo not given)	TGFb inhibitor inconclusive
CC(C)[C@H](NC(=O)N1CCn2c1nc1ccccc12)C(=O)NCc1ccccc1Cl	TGFb inhibitor inconclusive, DT40 TDP1 CPT inconclusive, TDP1 cell noCPT inconclusive
Cc1c(Cl)cccc1-n1c(SCC(=O)NCc2ccccc2)nc2n[nH]c(C)c2c1=N	TGFb inhibitor 11µM, DT40 TDP1 CPT 15µM, TDP1 cell noCPT 12µM (no result: IL1B secr inh)
CSCC[C@H](NC(=O)[C@H](Cc1ccccc1)n1c(=O)[nH]c2ccccc2c1=O)C(=O)N1CCC(C(=O)O)CC1	none (no result: TDP1 block)
CCC(=O)N1CCc2cc(Br)cc(S(=O)(=O)N3CCCC(C(=O)Nc4ccc(OC)cc4OC)C3)c21 (stereo not given)	none (no result: IL1B secr inh)
COC(=O)C(NC(=O)c1ccccc1C(=O)O)c1ccc2ccccc2c1 (stereo not given)	none
CCOc1ccccc1NC(=O)c1sc2nc(C)cc(C)c2c1N	DT40 TDP1 CPT inconclusive, TDP1 cell noCPT inconclusive (no result: IL1B secr inh)
COc1cc(CC(=O)OCc2ccccc2F)cc(OC)c1OC	none
CN1CCN(c2ccc(NC(=S)NC(=O)/C=C/c3ccco3)cc2)CC1	IL1B secr inh -95.6, DT40 TDP1 CPT inconclusive, TDP1 cell noCPT 20.6µM
COc1cccc(CCNC(=O)c2c(O)nc3ccccn3c2=O)c1	DT40 TDP1 CPT 23µM, TDP1 cell noCPT 21µM (no result: IL1B secr inh)
CC(=O)Oc1cc2c(C(=O)NCCCN3CCOCC3)c(C)oc2c2ccccc12	DT40 TDP1 CPT 15µM, TDP1 cell noCPT 21µM
COc1ccc(N(C(=O)COc2cccc(C)c2)S(=O)(=O)c2ccc(C)cc2)cc1	DT40 TDP1 CPT 18µM
CCN(CC(=O)NC(=O)NCc1ccccc1)Cc1ccccc1	none
CC(=O)c1cccc(NC(=O)CN(Cc2ccccc2)S(C)(=O)=O)c1	none
O=C(c1ccccc1)c1cc([N+](=O)[O-])ccc1N1CCOCC1	DT40 TDP1 CPT 0.73µM, TDP1 cell noCPT 0.82µM
CCCCCC(=O)Nc1cc(S(=O)(=O)N2CCCCC2)ccc1N1CCCCC1	DT40 TDP1 CPT inconclusive, TDP1 cell noCPT 15µM (no result: TDP1 block)
CCc1cccc(CC)c1N(COC)C(=O)Cn1c(C)nc2ccccc21	TGFb inhibitor inconclusive, DT40 TDP1 CPT inconclusive, TDP1 cell noCPT inconclusive (no result: IL1B secr inh)
CC(C)C[C@H]1CN([C@@H](Cc2ccccc2)CN2CCCC2CN2C(=S)NC[C@@H]2Cc2ccccc2)C(=S)N1CC1CCCCC1 (stereo not given in full)	DT40 TDP1 CPT 6.5µM, TDP1 cell noCPT 7.3µM (no result: TGFb inhibitor, TDP1 block, HepG2 viability)
COc1cccc(CNC(=O)c2cccc(NC(=O)c3nsc4ccccc34)c2)c1	DT40 TDP1 CPT inconclusive, TDP1 cell noCPT 21µM (no result: IL1B secr inh)
COC(=O)c1ccc(COC(=O)C(NC(=O)Cc2ccccc2)C(C)C)cc1 (stereo not given)	TGFb inhibitor inconclusive, TDP1 cell noCPT 16µM
